The results in this text go back to PubChem BioAssay (NCATS).

Records with an inconclusive call do not appear. A call without a number means that no potency is given here. Activity calls are given as the source filed them. Calls come from the whole dose curve; as a rule, active = well fitted curve in the direction sought with a large enough effect; inconclusive = small, poorly fitted or top-dose-only effect, or another doubt; inactive = no such curve, though single readings can be large; an effect the other way counts as inactive or inconclusive.

Sequence of Calcium and integrin-binding protein 1 (Homo sapiens) (Q99828 whole entry, looked up): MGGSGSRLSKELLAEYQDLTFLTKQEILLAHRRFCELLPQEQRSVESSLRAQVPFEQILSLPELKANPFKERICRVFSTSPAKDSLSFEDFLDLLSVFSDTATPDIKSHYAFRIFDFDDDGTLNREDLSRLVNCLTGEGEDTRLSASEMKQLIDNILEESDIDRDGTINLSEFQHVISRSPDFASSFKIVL

Tested on in one test: not listed separately
The experiment in a line: Redox Reaction Profiling qHTS: Assay Interference Panel against the NCATS CANVASS Library (AID 1347401). Conditions: resazurin-DTT redox cycling, fluorescence, 15 min; series mostly up to 57.1 µM. A digest of the protocol:
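Quantitative HTS over an 11-point series was run in HEPES pH 7.3 with 50 mM NaCl, 200 uM DTT and 5 uM resazurin. Initial and 15-min resorufin fluorescence readings were taken.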
In general terms: In qHTS, concentration-response curves come from the screen itself.
For `O=C(/C=C/C=C/c1ccc2c(c1)OCO2)N1CCCCC1`, the call was inactive.
As for `CC(C)c1ccc2c(c1)CCC1[C@](C)(C(=O)O)CCC[C@]21C` (some centres undefined), the outcome was inactive.
For `CC(=O)O[C@H]1C[C@@]2(C)[C@@H](CC[C@H]3[C@@]4(C)C=CC(=O)[C@@H](C)[C@@H]4[C@H](OC(C)=O)C(=O)[C@@]32C)/C1=C(\CCC=C(C)C)C(=O)O`, the molecule was called inactive.
Same read-out and setting: to `C/C(=C\CC/C(C)=C/CC[C@]1(C)CCc2cc(O)cc(C)c2O1)CC/C=C(\C)C(=O)O` belongs “inactive”.

Tested on in another test: not listed separately
Put plainly: qHTS to identify inhibitors of the type 1 interferon - major histocompatibility complex class I in skeletal muscle: primary screen against the NCATS Mechanism Interrogation Plate v5.0 (MIPE) Libary (AID 1347411). Note: nearly all actives have a fitted effect of over 65% in size. Conditions: iHSKM cells + IFN-b, HiBiT-tagged MHC-I luminescence, 24 h; series mostly up to 45.8 µM. A digest of the protocol: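 HLA-B HiBit myoblasts, dexamethasone-free medium + 4 ng/ml IFN-b, 24 h compound, 11-pt 1:3 from 46 uM final. Readout: Nano-Glo HiBiT lytic luminescence after 10 min lysis, RT.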
`O=C(COCC(=O)N1CCN(C(c2ccccc2)c2ccccc2)CC1)Nc1ccc(Cl)cc1C(=O)O`: the result was inactive.
On the same count and under the same terms, the value for `Cc1c(F)cc(C(=O)NC2CC2)cc1-c1ccc(C(=O)NCC(C)(C)C)cn1` was “inactive”.
`COc1cccc2c1c(O)c(C(=O)N(C)c1ccc(C(F)(F)F)cc1)c(=O)n2C`: the result was inactive.
As to `N#CN1CCC[C@@H](n2nc(-c3ccc(Oc4ccc(F)cc4F)cc3)c(C(N)=O)c2N)C1`, the outcome was inactive.
As for `O=C(/C=C/C=C/c1ccc2c(c1)OCO2)N1CCCCC1`, the result was inactive.
As for `CC(C)[C@](O)(c1ccc2cc(OC(F)F)c(OC(F)F)cc2c1)c1cn[nH]n1`, the outcome was inactive.
On the same count and under the same terms, to `Cc1nc(-c2cccnc2)sc1C(=O)Nc1ccccc1-c1cn2c(CN3CCOCC3)csc2n1` belongs “inactive”.
On the same count and under the same terms, to `COCCCc1sc(-c2ccccc2)nc1C(=O)Nc1ccccc1-c1nc2cc(CN3CCCC3)cnc2s1` belongs “inactive”.
Take `N#Cc1cccc(-c2c[nH]c3ncnc(N4CCOCC4)c23)c1`: the result was inactive.
As for `CNc1nc(C)nc(N[C@H]2CCC[C@@H](C(=O)NCc3ccc(C#N)cc3C(F)(F)F)C2)n1`, the result was inactive.
For `Cc1ccccc1-n1nc(-c2c(-c3ccc(F)cc3)nn3c2NC[C@@H](CO)C3)ccc1=O`, the outcome was inactive.
Regarding `CCC(CC)CC1(C(=O)Nc2ccccc2SC(=O)C(C)C)CCCCC1`, the result was inactive.
For `Nc1ncnc2c1C(=O)N(c1ccc(C3CCC(CC(=O)O)CC3)cc1)CCO2` (centres undefined), the result was inactive.
On the same count and under the same terms, the value for `COc1ccc2[nH]c(S(=O)Cc3ncc(C)c(OC)c3C)nc2c1` (centres undefined) was “inactive”.
Regarding `CCCCOc1nc(N)c2c(n1)N(Cc1cccc(CN3CCCC3)c1)CC(=O)N2`, the outcome was inactive.
In the case of `Cn1cc(-c2c[nH]c3ncnc(N4CCOCC4)c23)cn1`, the result was inactive.
As for `C=C1C[C@@]2(O)O[C@@]3(C[C@H]2C(C)C)[C@@H](C)CC[C@@H]13`, the outcome was inactive.
Take `N#Cc1ccc(C2CCCc3cncn32)cc1` (centres undefined): the result was inactive.
Take `O=C(O)CC1CCC(c2ccc(-c3ccc(Nc4ccc(C(F)(F)F)nc4)cn3)cc2)CC1` (centres undefined): the outcome was inactive.
Turning to `CCc1cccc2c3c([nH]c12)[C@@](CC)(CC(=O)O)OCC3`, the outcome was inactive.
`CC(C)N(CCCNC(=O)Nc1ccc(C(C)(C)C)cc1)C[C@H]1O[C@@H](n2ccc3c(N)ncnc32)[C@H](O)[C@@H]1O`: the outcome was inactive.
Regarding `Cc1cccc(-c2nn3c(c2-c2ccnc4ccc(C(N)=O)cc24)CCC3)n1`, the outcome was inactive.
Take `C[C@@H]1O[C@@H](O[C@@H]2\C=C/C=C\C=C/C=C\C[C@H](C)OC(=O)/C=C\[C@H]3O[C@@H]3C[C@H](O)C[C@]3(O)C[C@@H](O)[C@@H](C(=O)O)[C@H](C2)O3)[C@H](O)[C@H](N)[C@@H]1O`: the result was inactive.
`Cc1ncc(Cl)cc1NCc1ccc(C(=O)NC(CC2CCCC2)C(=O)NC2CC2)s1` (centres undefined): the result was inactive.

Another test addresses Calcium and integrin-binding protein 1 (Homo sapiens) (UniProt Q99828). Put plainly: Confirmatory qHTS for Identification of Calcium Integrin Binding Protein 1 (CIB1) Competitor (AID 1508617). Note: potency is the fitted concentration of half-maximal effect; nearly all actives have a fitted effect of over 65% in size. The note with it: CIB1 binding competition assay, biochemical qHTS. A digest of the protocol: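 FP competition: CIB1-GST (1 uM final) in 5 mM HEPES pH 7.4, 125 mM NaCl, 5 mM CaCl2, 0.01% Tween20 preincubated 15 min RT with compounds (up to 114 uM), then FITC-alphaIIb peptide (100 nM), 15 min RT; Ex 480/Em 540.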
As for `CC(=O)NC(Cc1c[nH]c2ccccc(=O)c12)C(=O)O` (centres undefined), the Potency is 44.7 µM (active).
For `COc1ccc(CC(NC(C)=O)C(=O)O)cc1` (centres undefined), the Potency is 50.1 µM (active).
Take `Cc1c(Cc2ccc3ccccc3n2)c2cc(F)ccc2n1CC(=O)O`: the Potency is 50.1 µM (active).

For the next test the target is unchanged. Put plainly: Primary qHTS for Identification of Calcium Integrin Binding Protein 1 (CIB1) Competitor (AID 1508620).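 For activity change, negative = inhibition: GST tagged CIB1 binding a fluorescein labelled alphaIIb integrin peptide tracer; top concentration of the series differs between compounds.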 Note: potency is the fitted concentration of half-maximal effect. The note with it: CIB1-GST / FITC-alphaIIb peptide fluorescence polarization; series mostly up to 57.7 µM. A digest of the protocol:
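Fluorescence polarization competition: CIB1-GST (1 uM final) preincubated with compound 15 min at room temperature, then FITC-labeled alphaIIb peptide (100 nM final) added for another 15 min. Polarization read at Ex 480/Em 540.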
With `CC(NC(=O)[C@H](Cc1ccccc1)NC(=O)OCc1ccccc1)C(=O)CF` (some centres undefined), the Potency entry was “inactive”.
In the case of `O=C(COCC(=O)N1CCN(C(c2ccccc2)c2ccccc2)CC1)Nc1ccc(Cl)cc1C(=O)O`, the Potency entry is “inactive”.
Consider `Cc1c(F)cc(C(=O)NC2CC2)cc1-c1ccc(C(=O)NCC(C)(C)C)cn1`, for which the Potency result was “inactive”.
For `COc1cccc2c1c(O)c(C(=O)N(C)c1ccc(C(F)(F)F)cc1)c(=O)n2C`, the Potency entry is “inactive”.
As for `CC(CCO)CCC1C2(C)CCCC(C)(C)C2CC[C@@]1(C)O` (some centres undefined), the Potency result is “inactive”.
As to `N#CN1CCC[C@@H](n2nc(-c3ccc(Oc4ccc(F)cc4F)cc3)c(C(N)=O)c2N)C1`, the Potency result was “inactive”.
As to `O=C(/C=C/C=C/c1ccc2c(c1)OCO2)N1CCCCC1`, the Potency result is “inactive”.
As to `CC(C)c1ccc2c(c1)CCC1[C@](C)(C(=O)O)CCC[C@]21C` (some centres undefined), the Potency entry is “inactive”.
Consider `CC(C)[C@](O)(c1ccc2cc(OC(F)F)c(OC(F)F)cc2c1)c1cn[nH]n1`, for which the Potency entry is “inactive”.
Still for that read-out and setting: the value for `Cc1nc(-c2cccnc2)sc1C(=O)Nc1ccccc1-c1cn2c(CN3CCOCC3)csc2n1` was “inactive”.
Consider `CC1OC(O[C@@H]2[C@H](O)[C@@H](OC3OC(CO)C(O)C(O)C3O)[C@H](OC(=O)[C@]34CCC(C)(C)C[C@H]3C3=CCC5[C@@]6(C)CC[C@H](O[C@@H]7O[C@H](C(=O)O)[C@@H](O)[C@H](O[C@@H]8OC[C@@H](O)[C@H](O)[C@H]8O)[C@H]7O[C@@H]7O[C@H](CO)[C@H](O)[C@H](O)[C@H]7O)[C@@](C)(C=O)C6CC[C@@]5(C)[C@]3(C)C[C@H]4O)O[C@@H]2C)C(O)C(O)C1OC1OCC(O)C(O)C1O` (some centres undefined), for which the activity change, negative = inhibition is -2.12% [at 12.4 µM] (inactive).
Consider `COCCCc1sc(-c2ccccc2)nc1C(=O)Nc1ccccc1-c1nc2cc(CN3CCCC3)cnc2s1`, for which the Potency entry was “inactive”.
The same measure, in the same setting: to `N#Cc1cccc(-c2c[nH]c3ncnc(N4CCOCC4)c23)c1` belongs “inactive”; to `Cc1ccccc1-n1nc(-c2c(-c3ccc(F)cc3)nn3c2NC[C@@H](CO)C3)ccc1=O`, “inactive”; to `CCC(CC)CC1(C(=O)Nc2ccccc2SC(=O)C(C)C)CCCCC1`, “inactive”.
The same measure, in the same setting: to `CCCCOc1nc(N)c2c(n1)N(Cc1cccc(CN3CCCC3)c1)CC(=O)N2` belongs “inactive”; to `Cn1cc(-c2c[nH]c3ncnc(N4CCOCC4)c23)cn1`, “inactive”; to `C=CCC/C=C/C#CCCCCCCCC[C@H]1C(=O)O[C@H](C)[C@@H]1O`, “inactive”.
On to `COC(=O)[C@@H](NC(=O)[C@H](CC(C)C)NC(=O)N(Cc1ccccc1)C[C@@H](O)[C@H](Cc1ccccc1)NC(=O)OC(C)(C)C)C(C)C`, for which the Potency result was “inactive”.
Consider `C=C1C[C@@]2(O)O[C@@]3(C[C@H]2C(C)C)[C@@H](C)CC[C@@H]13`, for which the Potency entry was “inactive”.
Take `N#Cc1ccc(C2CCCc3cncn32)cc1` (centres undefined): the Potency result was “inactive”.
`O=C(O)CC1CCC(c2ccc(-c3ccc(Nc4ccc(C(F)(F)F)nc4)cn3)cc2)CC1` (centres undefined): the Potency entry is “inactive”.
As for `CC(C)=CCc1c(O)cc2oc3cc(C)cc(O)c3c2c1C`, the Potency entry was “inactive”.
The same measure, in the same setting: the value for `CCc1cccc2c3c([nH]c12)[C@@](CC)(CC(=O)O)OCC3` was “inactive”.
Still for that read-out and setting: the value for `Cc1c(Cc2ccc3ccccc3n2)c2cc(F)ccc2n1CC(=O)O` was 44.7 µM (active); that for `CC(C)N(CCCNC(=O)Nc1ccc(C(C)(C)C)cc1)C[C@H]1O[C@@H](n2ccc3c(N)ncnc32)[C@H](O)[C@@H]1O` was “inactive”.
Still for that read-out and setting: the value for `Cc1cccc(-c2nn3c(c2-c2ccnc4ccc(C(N)=O)cc24)CCC3)n1` was “inactive”; that for `COCCN1CCC(C(=O)NO)(S(=O)(=O)c2ccc(Oc3ccc(OC(F)(F)F)cc3)cc2)CC1` was “inactive”; that for `CC(=O)OC12CC(C)C(OC(=O)c3ccccc3)C1/C=C(/C)C(OC(=O)c1ccccc1)CC(=O)C(C)(C)/C=C/C(C)C2=O` (centres undefined) was “inactive”.
With `CC(=O)O[C@H]1C[C@@]2(C)[C@@H](CC[C@H]3[C@@]4(C)C=CC(=O)[C@@H](C)[C@@H]4[C@H](OC(C)=O)C(=O)[C@@]32C)/C1=C(\CCC=C(C)C)C(=O)O`, the Potency entry was “inactive”.
On to `C[C@@H]1O[C@@H](O[C@@H]2\C=C/C=C\C=C/C=C\C[C@H](C)OC(=O)/C=C\[C@H]3O[C@@H]3C[C@H](O)C[C@]3(O)C[C@@H](O)[C@@H](C(=O)O)[C@H](C2)O3)[C@H](O)[C@H](N)[C@@H]1O`, for which the Potency entry was “inactive”.
As to `C/C(=C\CC/C(C)=C/CC[C@]1(C)CCc2cc(O)cc(C)c2O1)CC/C=C(\C)C(=O)O`, the Potency entry is “inactive”.
On to `Cc1ncc(Cl)cc1NCc1ccc(C(=O)NC(CC2CCCC2)C(=O)NC2CC2)s1` (centres undefined), for which the Potency entry was “inactive”.
